MCF10A rereplic: A quantitative high throughput screen for small molecules that induce DNA re-replication in MCF 10a normal breast cells; Potency, µM (top dose mostly 46.1 µM), without a hit: at the highest dose activity, positive = re-replication, usual class: activators; MCF 10A DNA re-replication, Hoechst nuclear intensity, 48 h; 350,000 compounds, 2.9% hits; further: % of control where 0% means no effect; nearly all actives have a fitted effect of over 50% in size
KB-3-1 tox: qHTS assay for MDR1-selective chemotherapeutics: Primary screen using the parental adenocarcinoma cell KB-3-1 | KB-3-1 viability, CellTiter-Glo ATP luminescence, 72 h | Potency, µM (titrated, usually from 46.1 µM), usual class: cytotoxic | 400,000 compounds, 1.4% hits; further: on the % scale 0 is the no-effect control and ±100 the full control effect; nearly all actives have a fitted effect of over 60% in size
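Screening of KB-3-1 cells (DMEM, 10% FBS, phenol-red free) ran from lowest to highest compound concentration; after 72 h at 37 °C viability was read luminescently and curves fitted.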
12-LOX inh: Primary qHTS assay for inhibitors of human arachidonate 12S-lipoxygenase (ALOX12): Round 2. Potency, µM (top dose mostly 108 µM), without a hit: at the top dose activity change, negative = inhibition, hits mostly inhibitors. 580,000 compounds, 1.1% hits. purified 12hLO, xylenol orange hydroperoxide absorbance. Polyunsaturated fatty acid lipoxygenase ALOX12 (Homo sapiens), P18054; further: on the % scale 0 is the no-effect control and ±100 the full control effect
Target sequence (P18054 whole entry, looked up): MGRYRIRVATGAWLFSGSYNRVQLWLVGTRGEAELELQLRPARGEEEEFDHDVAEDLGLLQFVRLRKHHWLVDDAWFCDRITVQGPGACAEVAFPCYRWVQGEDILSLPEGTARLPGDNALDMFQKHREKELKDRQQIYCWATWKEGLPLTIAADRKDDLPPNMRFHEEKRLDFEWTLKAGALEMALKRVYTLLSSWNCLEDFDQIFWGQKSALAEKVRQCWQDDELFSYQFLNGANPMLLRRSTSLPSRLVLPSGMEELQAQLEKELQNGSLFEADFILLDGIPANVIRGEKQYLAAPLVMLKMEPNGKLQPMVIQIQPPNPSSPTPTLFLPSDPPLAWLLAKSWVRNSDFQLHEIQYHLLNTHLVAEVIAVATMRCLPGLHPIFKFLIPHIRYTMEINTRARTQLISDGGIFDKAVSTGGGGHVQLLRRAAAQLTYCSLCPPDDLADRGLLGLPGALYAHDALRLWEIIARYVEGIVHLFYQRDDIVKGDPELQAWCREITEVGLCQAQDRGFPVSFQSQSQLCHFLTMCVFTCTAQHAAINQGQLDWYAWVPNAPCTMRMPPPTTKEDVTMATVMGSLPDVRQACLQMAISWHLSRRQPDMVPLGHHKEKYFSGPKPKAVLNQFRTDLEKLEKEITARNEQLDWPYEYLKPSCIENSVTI
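Purified human 12hLO (150 nM final) in 25 mM Hepes, 0.01% Triton X-100, pH 7.0 was preincubated 15 min at room temperature with compound. Then 40 uM arachidonic acid was added, 30 min. Hydroperoxide was read by Fe-XO absorbance ratio 573/405 nm.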
KB-V1 MDR tox: qHTS assay for MDR1-selective chemotherapeutics: Primary screen using the drug-selected MDR subline cells KB-V1; KB-V1 MDR cells viability, CellTiter-Glo, 72 h; Potency, µM (doses to about 46.1 µM), most hits filed as cytotoxic; 400,000 compounds, 3.4% hits; AID 1347076, 2019; further: on the % scale 0 is the no-effect control and ±100 the full control effect; nearly all actives have a fitted effect of over 60% in size
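qHTS viability screen in drug-selected KB-V1 MDR cells: 72 h compound treatment at 37 degrees C, ATP luminescence end point.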
PINK1 modulator: A Quantitative High throughput Screen to Identify Chemical Modulators of PINK1 Expression; Potency, µM (series often up to 76.6 µM), without a hit: at the top dose activation (PINK1 increase), usual class: activators; 410,000 compounds, 0.2% hits; PINK1 immunofluorescence, high-content cytometry, 24 h; active means well fitted activation curve with a large enough effect; inconclusive means small, poorly fitted or top-dose-only effect; cell line not stated here; further: % of control where 0% means no effect; nearly all actives have a fitted effect of over 65% in size
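Fluorescence from anti-PINK1 antibody, together with nuclear and cell stains, was scanned on a laser-scanning cytometer. Before staining, stable-line cells were incubated 24 hours with compounds at 5 concentrations; primary antibody 12 h at 10 degrees C.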
SW480 rerep: A quantitative high throughput screen for small molecules that induce DNA re-replication in SW480 colon adenocarcinoma cells; SW480 DNA re-replication, Hoechst DNA content imaging, 48 h; Potency, µM (titrated, usually from 46.1 µM), for the others: at the highest dose re-replication activation, usual class: activators; 340,000 compounds, 1.8% hits; AID 624297, 2012; further: % of control where 0% means no effect; nearly all actives have a fitted effect of over 55% in size
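SW480 cells exposed to compounds for 48 hr at 37 C, 5% CO2, then Hoechst-stained 40 min. Nuclear DNA content imaged by fluorescence scanning (405 nm excitation, 500-530 nm emission); re-replication scored as increased high-intensity nuclei.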
The depositor's hits bear a star; i = inactive; u = inconclusive; x = no result shown; [ ] = remark or other dose. This is a sample that favours compounds with a hit; in the whole collection about 5.8% have one here. Unless noted, the call rests on the fitted dose curve; in most records, active means well fitted curve in the direction sought with a large enough effect; inconclusive means small, poorly fitted or top-dose-only effect, or another doubt; inactive means no such curve, though single readings can be large; an effect the other way counts as inactive or inconclusive. Potency means the concentration at half of the fitted maximal effect.

SMILES	MCF10A rereplic	KB-3-1 tox	12-LOX inh	KB-V1 MDR tox	PINK1 modulator	SW480 rerep
CC(Nc1ccc(C(C)C)cc1)C(=O)Nc1ccc(Cl)cn1 (stereo unspecified)	x	x	10%	x	x	x
COc1ccc(NC(=O)C(C)Oc2ccc(C)c(C)c2)c2cccnc12 (stereo unspecified)	x	x	-9%	x	x	x
O=C(Nc1cccc(S(=O)(=O)N2CCOCC2)c1)c1cccc(CN2CCCC2=O)c1	x	x	6%	x	x	x
O=C1Nc2ccccc2/C1=C/c1csc(-c2ccccc2)n1	x	x	12%	x	x	x
O=C(Cc1cc(Cl)c2c(c1)OCCO2)NC1CCN(C2CC2)CC1	x	x	3%	x	x	x
Cc1cccc2cc(C(c3nnnn3CC3CCCO3)N3CCCc4ccccc43)c(=O)[nH]c12 (stereo unspecified)	0%	i	0%	18µM*	21%[38.3 µM]	15%
CCCC(C)Nc1oc(-c2ccc(Cl)cc2)nc1C#N (stereo unspecified)	x	x	-4%	x	x	x
CCOC(=O)c1c(NC(=O)C(Sc2ccccc2)c2ccccc2)sc(C(=O)N(C)C)c1C (stereo unspecified)	u	u	2%	2.9µM*	5%	u
Cc1noc(C)c1-c1cc(-c2ccccc2C(F)(F)F)cn2cncc12	x	x	7%[176 µM]	x	x	x
CCCCCNC(=O)C(C1CC1)n1c(=O)c(-c2ccco2)nc2ccccc21 (stereo unspecified)	x	i	35µM*	i	x	x
CCCC1=NN2C(=N)/C(=C\c3cc(C)n(-c4cc(C)cc(C)c4)c3C)C(=O)N=C2S1	21µM*	i	1%	u	3%	1%
CCc1ccc(CCC(=O)NC2CC3CCC2C3)cc1 (stereo unspecified)	x	x	14%	x	x	x
Cc1ccc(CNc2ccc3nnc(C(C)C)n3n2)o1	x	x	44%	x	x	x
c1ccc2c(c1)Cc1cc(-n3cccc3)ccc1-2	x	x	5%	x	x	x
COc1ccc(-c2cn(-c3ccc(Cl)cc3)c3[n+]2CCCCC3)cc1	u	9.2µM*	59%	i	-3%	3%
c1cc(-c2ccnc3nc(CCC4CCCC4)nn23)ccn1	x	x	35%	x	x	x
CCOC(=O)C1(Cc2ccccc2C(F)(F)F)CCN(C2CCN(C(C)C)CC2)CC1	18µM*	i	0%	u	3%	-2%
CC(=O)Nc1ccc(CNC(=O)Cc2c(Cl)cccc2Cl)cc1	x	x	-49%	x	x	x
CCOc1ccc(S(=O)(=O)NCc2cccnc2)cc1NC(=O)c1ccccc1	-11%	i	-10%	i	2%	-9%
CCOC(=O)c1c(NC(=O)CSc2nncs2)sc(C)c1-c1ccccc1	7.3µM*	u	-27%	7.3µM*	1%	8%
CCCC1NC(=O)c2cc3ccccc3cc2-n2c1nc1cc(Cl)ccc1c2=O (stereo unspecified)	x	18µM*	u	12µM*	4%	x
O=C(Cc1cccs1)NCCSc1c(-c2ccc(Cl)cc2)[nH]c2ccccc12	21µM*	u	-6%	i	u	u
COc1ccc(-c2noc(-c3cccc(OCC(=O)N4CCN(c5ccccc5)CC4)c3)n2)cc1	x	x	-12%	x	x	x
CC(C)c1ccc(NC(=S)NN(c2ccccc2)c2ccccc2)cc1	u	i	40µM*	21µM*	12%	u
CN(Cc1ccccc1)S(=O)(=O)c1ccc(Cl)c(C(=O)Nc2nnc(C3CC3)s2)c1	x	x	1%	x	x	x
SMILES	MCF10A rereplic	KB-3-1 tox	12-LOX inh	KB-V1 MDR tox	PINK1 modulator	SW480 rerep
Cc1cc(C(=O)Nc2c(C)nn(Cc3c(Cl)cccc3Cl)c2C)no1	-4%	i	-2%	9.2µM*	4%[38.3 µM]	-1%
COc1ccccc1NC(=S)Nc1ccccn1	18%	i	40µM*	u	6%	u
CC1=C[C@@H](CN2CCN(C)CC2)[C@H](C(C)C)C[C@H]1Cc1nnc(-c2ccc(C)cc2)o1	x	x	2%[176 µM]	x	x	x
CCCCN(CCCC)C(=O)CSc1nnc2n(C)c(=O)c3c4c(sc3n12)CCCC4	-10%	u	8%	23µM*	-1%	1%
CCOC(=O)C1=C(C)N(C[C@@H]2CC[C@@H](Cc3ccc(-c4ccccc4)cc3)O2)C(=O)NC1c1ccc(C(F)(F)F)cc1 (stereo partly specified)	-20%	i	-8%	i	2%	u
CC(C)CC(N)c1ccccc1 (stereo unspecified)	x	x	-7%	x	x	x
Cc1ccc(S(=O)(=O)CNC(=S)c2cccc(Cl)c2)cc1	6%	i	10µM*	i	4%	6%
CCN1CCCC1CNCc1ccc(OCc2ccc(Cl)nc2)c(OC)c1 (stereo unspecified)	5.8µM*	i	-2%	i	3%	23%
COc1cc(S(=O)(=O)Nc2ccccc2N2CCCCC2)ccc1NC(C)=O	18µM*	i	0%	i	3%	u
COc1ccc(-c2cn(-c3ccc(C)c(C)c3)c(=S)[nH]2)cc1OC	9%	i	28µM*	i	-1%	0%
COc1ccc(-c2cc(N3CCCC(NC(=O)c4ccc(OC)cc4OC)C3)n[nH]2)cc1 (stereo unspecified)	x	x	36%	x	x	x
CN(C)c1nc(OCCNC(=O)COc2ccccc2Cl)nc(N(C)C)n1	u	i	0%	1.6µM*	-2%	-1%
CC(C)Nc1nc(C(=O)Nc2ccc3cc[nH]c3c2)cs1	x	x	37%	x	x	x
O=C(c1ccccc1[N+](=O)[O-])N(CCc1ccccc1)Cc1ccccc1	13%	i	39%	i	1%	9%

Compound activity (PubChem BioAssay)
